# The list is not random: actives were taken first. Their share in the collection is about 4.2%.
# Sfp inh: qHTS Assay for Inhibitors of Bacillus subtilis Sfp phosphopantetheinyl transferase (PPTase); Potency, µM, usual class: inhibitors; 310,000 compounds, 3.5% hits; Biochemical Sfp PPTase activity, qHTS; 4'-phosphopantetheinyl transferase ffp (Bacillus subtilis), Q9F4F7;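 also: the enzyme is Sfp with the accession as filed and its product quenches rhodamine fluorescence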
#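 Step 1, compound plus 15 nM Sfp-PPTase, 15 min, room temperature. Step 2, add rhodamine-CoA (5 uM) and BHQ-2-YbbR (12.5 uM). Step 3, read 525/598 nm fluorescence at 0 and 30 min.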
# 12-LOX inh: Primary qHTS assay for inhibitors of human arachidonate 12S-lipoxygenase (ALOX12): Round 2; Potency, µM (doses to about 108 µM), hits mostly inhibitors; 580,000 compounds, 1.1% hits; AID 1671190, 2021; purified 12hLO, xylenol orange hydroperoxide absorbance
#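 Purified human 12hLO at 150 nM in 25 mM Hepes, 0.01% Triton X-100, pH 7.0, preincubated 15 min at room temperature with compound. Reaction started with 40 uM arachidonic acid, 30 min at room temperature. Hydroperoxide measured by Fe-xylenol orange, 573/405 nm absorbance ratio.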
# VDR inh: Inhibitors of the vitamin D receptor (VDR): qHTS. AID 504847, 2011. Potency, µM, actives largely listed as inhibitors. 400,000 compounds, 0.93% hits. VDR-SRC2-3 peptide fluorescence polarization, 2 h
# Target sequence (P11473 whole entry, looked up): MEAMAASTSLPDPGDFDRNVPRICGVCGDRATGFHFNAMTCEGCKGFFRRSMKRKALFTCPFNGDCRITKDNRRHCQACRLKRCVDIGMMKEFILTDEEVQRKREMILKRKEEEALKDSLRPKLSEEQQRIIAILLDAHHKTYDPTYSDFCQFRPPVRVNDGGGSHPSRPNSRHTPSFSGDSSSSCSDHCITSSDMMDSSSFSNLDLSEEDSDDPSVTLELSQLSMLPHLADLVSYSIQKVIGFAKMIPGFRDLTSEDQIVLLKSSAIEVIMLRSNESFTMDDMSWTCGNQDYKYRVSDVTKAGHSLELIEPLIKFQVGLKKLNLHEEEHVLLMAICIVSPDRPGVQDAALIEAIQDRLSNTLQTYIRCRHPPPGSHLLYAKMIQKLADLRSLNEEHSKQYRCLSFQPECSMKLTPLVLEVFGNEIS
#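 Inhibition of the VDR/SRC2-3 peptide interaction is quantified by fluorescence polarization. Compounds (23 nl, pintool) incubate with the reagents for 2 hours at ambient room temperature.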
# PLK1 PBD block: qHTS for Inhibitors of PLK1-PDB (polo-like kinase 1 - polo-box domain): Primary Screen; Serine/threonine-protein kinase PLK1 (Homo sapiens), P53350; Plk1 PBD binding of FITC phosphopeptide, fluorescence polarization; Potency, µM, most hits filed as inhibitors; 360,000 compounds, 2.8% hits; also: series mostly up to about 57 µM; nearly all actives have a fitted effect of over 65% in size
# Hits are given with their value; n = inactive; u = inconclusive; x = not tested or not shown; ! = repeats disagree. Calls follow the shape of the dose curve; as a rule, active = well fitted curve in the direction sought with a large enough effect; inconclusive = small, poorly fitted or top-dose-only effect, or another doubt; inactive = no such curve, though single readings can be large; an effect the other way counts as inactive or inconclusive.
SMILES,Sfp inh,12-LOX inh,VDR inh,PLK1 PBD block
COc1ccc(S(=O)(=O)N2CCC(C(=O)N[C@H](C(=O)N3CCCC3)C(C)C)CC2)cc1,n,n,n,26.7µM
c1ccc(Cc2nnc3sc(C4COc5ccccc5O4)nn23)cc1 (stereo not given),u,u,u,15µM
Cc1cccc(-n2c(O)c(C=Nc3ccccc3O)c3ccccc3c2=O)n1,u,n,n,n
O=C(c1ccc(Cl)cc1)c1oc2ccccc2c1CS(=O)c1ccc(Cl)cc1 (stereo not given),56µM,4.5µM,n,n
COCCNC(=S)c1ccc(Br)cc1,44.7µM,u,u,10.6µM
O=C1CC(=O)N(c2cccc(F)c2)N1,n,u,n,n
CCOC(=O)c1c(N)sc(C(=O)OCCOC)c1C,25µM,n,79µM,9.5µM
COc1cc([N+](=O)[O-])ccc1NC(=O)C1C2C=CC(C2)C1C(=O)O (stereo not given),32µM,n,n,n
O=C(c1cc(-c2cccc(O)c2)on1)N1CCCC1,n,n,n,n
CN(C)c1ccc(/C=N/NC(=S)NCc2ccccc2)cc1,n,u,n,23.8µM
N#CC1=C(S)N(c2ccccc2)C2(CCCCC2)NC1=O,28.2µM,n,35.5µM,n
Cc1ccc(Nc2nc(NCCO)nc3c2cnn3C)cc1Cl,n,n,u,19µM
NC(=O)/C(=N\OC(=O)c1ccco1)c1nc(-c2ccc(Br)cc2)cs1,n,n,n,5.3µM
CCn1cc(S(=O)(=O)c2cc(C)cc(C)c2)c(=O)c2cc(F)c(N3CCOCC3)cc21,x,n,n,x
Cc1ccc(OCC(=O)Nc2ccccc2N2CCOCC2)c(C)c1,n,n,n,n
Cn1nnc(NC(=S)NC(=O)c2cccc3c(Br)cccc23)n1,u,u,n,u
COC(=O)c1nn(-c2ccccc2)c(=O)cc1O,n,n,n,u
CC(/C=N/NC(=O)c1cc(-c2ccc(C)o2)[nH]n1)=C\c1ccccc1,n,n,n,n
Cc1c(C(=O)OC2CCC(C)CC2)[nH]c2c1C(=O)CC(c1ccc(F)cc1)C2 (stereo not given),x,n,n,x
COc1ccc(CN2CCN(C(=O)c3cccs3)CC2)cc1Br,u,n,n,n
Cc1ccc2c(c1)CCCN2C(=O)c1cc2ccccc2oc1=O,n,n,n,n
Cc1cc(CCC(=O)O)c(C)cc1CCC(=O)O,n,n,n,n
CC(C)CCN1NC2(CCCC(C)C2)NC1=S (stereo not given),70.8µM,u,n,n
Cc1ccccc1NC(=O)C1CCN(S(=O)(=O)c2c(C)noc2/C=C/c2ccco2)CC1,x,n,n,x
CC(=O)Nc1ccc(-c2csc(N/N=C(/C)c3ccccc3)n2)cc1,40µM,u,u,n
SMILES,Sfp inh,12-LOX inh,VDR inh,PLK1 PBD block
O=C1NC[C@H](CCCCN2C[C@H](Cc3ccc(O)cc3)N(CC3CCCCC3)C(=O)C2=O)N(CCC2CCCCC2)C1=O,x,u,x,n
Cc1ccc(N2C(S)=C(C#N)C(=O)NC2c2cccs2)cc1 (stereo not given),35.5µM,u,25.1µM,26.7µM
CCCCN(CCCC)C(=O)c1ccc(N)cc1,x,16µM,x,x
COc1cccc(C2CC(=O)Nc3cc4c(cc32)OCCO4)c1OC (stereo not given),x,n,n,x
CC(C)NC(=O)C1Cn2cccc2C(=O)N1C (stereo not given),x,n,x,x
Nc1c(NCCN2CCOCC2)c2ccccc2oc1=O,n,n,n,n
Cc1ccc(NC(=S)Nc2cccc3cnccc23)cc1,45µM,n,u,27µM
CCc1nc2ccc(C(=O)NCCN3CCOCC3)cn2c1N(C=O)Cc1ccc(OC)cc1,x,n,x,n
O=C(O)c1cccc(CSc2nc(-c3ccc(Cl)cc3)cc(C(F)(F)F)n2)c1,n,u,u,26.7µM
Cc1ccc(CNC(=O)C2CC(c3cccc([N+](=O)[O-])c3)=NO2)o1 (stereo not given),45µM,n,n,n
C[n+]1c(-c2ccccc2)cc2c(=Cc3ccccc3)c3ccccc3n21,x,u,u,3.8µM
CCOc1ccc(N(C(=O)c2snc(C(N)=O)c2N)C(C)C(=O)NC2CCCCC2)cc1 (stereo not given),n,u,n,n
Cc1cc(C(F)(F)F)c(C#N)c(=S)[nH]1,x,15.8µM,x,x
COC(Cn1cc(C)c(=O)[nH]c1=O)OC,n,n,n,n
Cc1ccc(S(=O)(=O)N2CCCC2C(=O)NC2=NCCS2)cc1 (stereo not given),n,u,n,n
CCOc1ccc(C(=O)CCC(=O)O)cc1,n,n,n,n
CCOC(=O)N1CCC(N2CCN(S(=O)(=O)c3ccc(Cl)cc3)CC2)CC1,50µM,u,n,n
CCCCNC(=O)C1(C)CCCCN1C(=O)c1cc(OC)ccc1Br (stereo not given),x,n,x,n
COC(=O)c1cccc(-n2sc3ccccc3c2=O)c1,x,1.3µM,u,2.7µM
c1ccc(Nc2ccnc(Nc3ccccc3)n2)cc1,u,u,n,n
COc1ccccc1/C=C/C(=O)NC(=S)NCC1CCCO1 (stereo not given),n,39.8µM,n,n
CCOC(=O)c1c(NC(=O)Cn2nc(C(F)(F)F)cc2C)sc(C)c1C,n,u,n,27µM
CCCCC[C@@H]1C=C(C(=O)O)[C@H](c2ccc(F)cc2)N1S(=O)(=O)c1ccc(C)cc1,x,45µM,n,n
COc1ccc(CN(C)C(=O)/C=C/c2ccc(S(=O)(=O)N3CCOCC3)cc2)cc1F,x,n,n,n
Cc1cccc2c1-c1sc(C(=O)Nc3ccccc3N3CCN(C)CC3)cc1CO2,35µM,n,n,n
SMILES,Sfp inh,12-LOX inh,VDR inh,PLK1 PBD block
C/C(=C\C(=O)c1ccc(C)o1)Nc1ccc(C(=O)O)cc1C,n,25µM,n,n
CC(C)n1c(=O)[nH]c2ccccc21,n,n,n,n
COC(=O)c1ccc(/C=N/NC(=S)NC(C)C)cc1,n,n,25.1µM,13.4µM
Cc1nnc(SCc2cc(=O)[nH]c(=S)[nH]2)s1,20µM,n,n,n
NC(=S)N/N=C/c1ccccc1[N+](=O)[O-],4.47µM,35.5µM,n,u
CN1CCN(Cc2cnn(-c3cccc(Cl)c3)c2)CC1CCO (stereo not given),x,n,x,x
COc1ccc(OC)c(CNC(=O)c2ccc(Sc3ccc(C)cc3)c(N)c2)c1,x,n,n,x
COc1cc(S(=O)(=O)N2CCOCC2)ccc1NC(=O)CN1c2cccc3cccc(c23)S1(=O)=O,n,n,n,n
O=C(O)c1cccc(N/N=C/c2cccc3ccccc23)c1,n,u,n,u
COc1ccc(-c2c(-c3ccc(C)c(C)c3)[nH]c3c2c(=O)[nH]c(=O)n3C)cc1,x,n,x,x
CCC(NC(=S)NCc1ccc(F)cc1)c1ccc(C)cc1 (stereo not given),n,u,n,n
O=C(NCC1CCCO1)c1ccc(C(=O)NCC2CCCO2)cc1 (stereo not given),n,n,n,n
O=c1oc2cc(O)ccc2cc1-c1nnc(Nc2ccc(Cl)cc2)s1,x,n,x,x
Cn1c(COc2ccc(C(C)(C)C)cc2)n[nH]c1=S,x,35µM,x,x
COc1ccccc1-c1[nH]nc2ncc(C(=O)Nc3cc(C)nn3C)nc12,x,n,x,x
NC(=S)N/N=C/c1ccc(-c2ccc([N+](=O)[O-])cc2)o1,3.5µM,32µM,u,24µM
Cc1ccc(CNC(=O)C2CCN(S(=O)(=O)c3c(C)noc3/C=C/c3ccco3)CC2)cc1,40µM,u,n,n

# High-throughput results: PubChem, National Center for Advancing Translational Sciences (NCATS)
